Screening data deposited in PubChem BioAssay by National Center for Advancing Translational Sciences (NCATS).
Tb PGK inh = T. brucei PGK inhibition. P07378. PGK/GAPDH coupled, Kinase-Glo luminescence, 60 min. Potency, µM (doses to about 57.5 µM), for the others: at the top dose activity change, negative = inhibition, most hits filed as inhibitors. 380,000 compounds, 0.043% hits; further: potency means the concentration at half of the fitted maximal effect; on the % scale 0 is the no-effect control and ±100 the full control effect; nearly all actives have a fitted effect of over 60% in size
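Luminescent ATP detection (Kinase-Glo Plus) follows a 60-minute room-temperature incubation, with wells lacking PGK as controls. Buffer: 100 mM TEA (pH 7.6), 5 mM MgCl2, 0.01% Tween-20. Coupling enzyme GAPDH (100 nM final) supplies unstable 1,3-BPG in-well.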
Tb PFK inh-1 = T. brucei PFK enzyme inhibition; AID 485367; Potency, µM (highest dose often 57.5 µM), for inactives: at the top dose activity, negative = inhibition, actives largely listed as inhibitors; 330,000 compounds, 0.17% hits; T. brucei PFK, ADP-Glo luminescence;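 further: potency means the concentration at half of the fitted maximal effect; 0% = uninhibited 1x PFK enzyme wells and -100% = no-enzyme wells; nearly all actives have a fitted effect of over 60% in size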
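Activity is normalized to no-enzyme wells (full inhibition) and 1.25 nM enzyme wells (no inhibition). Reaction: 0.5 mM F6P, 0.1 mM ATP, 45 min RT, ADP-Glo luminescence; concentration-response curves fitted and classed by quality.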
TDP1 inh = TDP1 (human) enzyme inhibition | Q9NUW8 | recombinant TDP1, AlphaScreen DNA substrate cleavage | Potency, µM (top dose mostly 130 µM), for the others: top-dose activity change, negative = inhibition, most hits filed as inhibitors | 350,000 compounds, 0.28% hits; further: potency means the concentration at half of the fitted maximal effect; on the % scale 0 is the no-effect control and ±100 the full control effect; nearly all actives have a fitted effect of over 40% in size
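Enzyme-compound mixtures sat 15 min at room temperature, followed by a 5 min reaction with 15 nM final substrate and 10 min with AlphaScreen beads. Recombinant human Tdp1 was used at 1 nM final.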
PI5P4K alpha inh = PI5P4K alpha (human) kinase inhibition. max response, %. AID 652105. PI5P4Kalpha enzyme, ADP-Glo luminescence, 60 min; active compounds read low. 330,000 compounds, 1.2% hits. P48426; active means max response of -50% or lower; inconclusive means between -30% and -50%; inactive means -30% or higher; further: value at the top dose of about 77 µM; on the % scale 0 is the no-effect control and ±100 the full control effect
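Human PI5P4Kalpha with substrate in 0.038 M HEPES pH 7.4, 0.28 mM EGTA, 0.1% CHAPS, 5% DMSO; reaction started with 5 microM ATP (final), 60 min at room temperature. ADP formed read by ADP-Glo luminescence.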
WRN inhibitor = blocks human WRN helicase. WRN helicase unwinding, fluorescent forked duplex, kinetic. 360,000 compounds, 0.46% hits. Q14191. Potency, µM (titrated, usually from 114 µM), for inactives: top-dose activity change, negative = inhibition, hits mostly inhibitors; further: potency means the concentration at half of the fitted maximal effect; on the % scale 0 is the no-effect control and ±100 the full control effect; nearly all actives have a fitted effect of over 55% in size
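Kinetic fluorescence helicase assay: unwinding of a quenched forked DNA duplex (100 nM final) with 2 mM ATP final raises red fluorescence (525/598 nm). Compounds sat 15 min at room temperature with 20 nM WRN beforehand.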
FEN1 inh = human FEN1 inhibition. P39748. Recombinant FEN1 flap cleavage, fluorescence, 15 min. Potency, µM (top dose mostly 114 µM), inactives show at the highest dose activity change, negative = inhibition, hits mostly inhibitors. 390,000 compounds, 0.35% hits; further: potency means the concentration at half of the fitted maximal effect; on the % scale 0 is the no-effect control and ±100 the full control effect; nearly all actives have a fitted effect of over 65% in size
Target sequence (P39748 whole entry, looked up): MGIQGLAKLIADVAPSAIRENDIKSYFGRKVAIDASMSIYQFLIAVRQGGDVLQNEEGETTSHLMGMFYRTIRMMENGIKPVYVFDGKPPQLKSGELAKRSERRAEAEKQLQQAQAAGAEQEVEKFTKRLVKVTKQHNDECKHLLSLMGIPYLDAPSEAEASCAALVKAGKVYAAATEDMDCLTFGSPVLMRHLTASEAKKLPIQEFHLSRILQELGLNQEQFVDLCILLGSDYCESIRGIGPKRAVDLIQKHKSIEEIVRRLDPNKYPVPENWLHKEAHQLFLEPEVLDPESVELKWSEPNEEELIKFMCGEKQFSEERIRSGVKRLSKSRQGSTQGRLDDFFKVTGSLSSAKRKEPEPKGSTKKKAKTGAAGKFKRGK
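In this screen, 50 nM flap DNA substrate was added to 10 nM FEN1 pretreated with compound for 15 min at room temperature; cleavage was followed with reads at 0 and 15 min, and Hill fitting gave concentration–response parameters.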
TbPFK ATP = inhibits T. brucei PFK measured by ATP depletion; 1,100 compounds, 47% hits; Tb PFK enzyme, ATP depletion, Kinase-Glo Plus luminescence; Potency, µM (highest dose often 57.5 µM), without a hit: top-dose inhibition; AID 504636; shares compounds with Tb PFK inh-1; calls by dose curve; further: potency means the concentration at half of the fitted maximal effect; nearly all actives have a fitted effect of over 60% in size
Tb PFK inh-2 = T. brucei PFK enzyme inhibition, hit validation | 1,100 compounds, 41% hits | AID 504637 | Potency, µM (highest dose often 57.5 µM), for inactives: top-dose activity change, negative = inhibition, hits mostly inhibitors | shares compounds with Tb PFK inh-1 | purified T. brucei PFK, ADP-Glo luminescence, 45 min;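 further: potency means the concentration at half of the fitted maximal effect; plate controls were full PFK enzyme control for no effect and no enzyme control for full effect; nearly all actives have a fitted effect of over 60% in size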
An asterisk follows results filed as active; i = inactive; ? = inconclusive; nt = no result shown; [ ] = another dose, or the depositor's remark. Sampled rows, rich in hits. Any-hit rate of the full collection: about 1.5%. Unless noted, the call rests on the fitted dose curve; in most records, active means well fitted curve in the direction sought with a large enough effect; inconclusive means small, poorly fitted or top-dose-only effect, or another doubt; inactive means no such curve, though single readings can be large; an effect the other way counts as inactive or inconclusive.

SMILES | Tb PGK inh | Tb PFK inh-1 | TDP1 inh | PI5P4K alpha inh | WRN inhibitor | FEN1 inh | TbPFK ATP | Tb PFK inh-2
CCCC/C=C/[C@@H](NP(=O)(c1ccccc1)c1ccccc1)c1ccccc1OC | nt | nt | 4% | nt | nt | nt | nt | nt
Fc1ccc(NC(=S)Nc2ccccc2OC(F)F)cc1Cl | -4% | ? | 1% | 20 | -23% | -10% | 18% | -27%
O=c1c2ccccc2sn1-c1ccc(F)cc1 | -3% | 3.4µM* | -2% | -89* | -5%[11.6 µM] | 79µM* | 16% | ?
C[C@@H]1O[C@@H](O[C@@H]2[C@@H](O)[C@H](OCCc3ccc(O)c(O)c3)O[C@H](CO)[C@H]2OC(=O)/C=C/c2ccc(O)c(O)c2)[C@H](O)[C@H](O)[C@H]1O | 0% | 1.7µM* | -4% | -26 | -23% | ? | 4.8µM* | 4.8µM*
CCN1CCN(C(=S)c2ccc(Cl)cc2)CC1 | 2% | 11µM* | 1% | ? | -32% | 0% | 7.6µM* | 24µM*
Cc1cccc(C)c1NC(=S)Nc1ccc(Cl)c(Cl)c1 | -5% | 21µM* | 3% | 0 | -8% | 6% | ? | -14%
C[C@@H]1C[C@H](C)C[C@H](C)[C@@H](O)CC(=O)O[C@H]([C@H]2CCC[C@H]2C(=O)O)C/C=C/C=C(/C#N)[C@H](O)[C@@H](C)C1 | nt | nt | 8% | nt | nt | nt | nt | nt
Cc1cc(/C=C2\C(=O)NC(=O)N(Cc3ccco3)C2=O)c(C)n1-c1ccc(O)cc1 | -25% | -20% | 5% | -83* | ? | ? | nt | nt
COC(=O)c1cccc(NC(=S)Nc2ccc(Cl)c(Cl)c2)c1 | ? | 12µM* | 2% | -3 | 2% | 2% | 27µM* | ?
COc1ccc(C(=O)CSC#N)cc1OC | -3% | ? | 0% | 3 | -9% | -5% | 4.8µM* | 12µM*
Oc1c(Cl)cccc1Cl | nt | nt | 3% | nt | nt | nt | nt | nt
N/C(Cc1ccc(Cl)c(Cl)c1)=N\OC(=O)c1cccs1 | -1% | ? | 6% | nt | -4% | -16% | 11µM* | ?
COc1ccc(OC)c(NC(=O)c2cc(-c3cc(C)ccc3O)n[nH]2)c1 | -10% | ? | nt | 2 | 5% | 16% | -19% | ?
CCc1ccc(C(=O)NN(C(=O)c2cc(C)cc(C)c2)C(C)(C)C)cc1 | nt | nt | 7% | nt | nt | nt | nt | nt
Cn1cccc1/C=C1/SC(=S)N(CC(=O)O)C1=O | -2% | ? | -8% | 5 | -5% | 1% | -28% | ?
CCN(CC)C(=O)c1ccc(NC(=O)c2cccc(C(F)(F)F)c2)cc1 | 0% | 0% | 3% | -2 | 0% | 11% | nt | nt
Nc1ccccc1N=Cc1c(O)n(CCC2=CCCCC2)c(=O)[nH]c1=O | 0% | 1% | 3% | 1 | -12% | -3% | nt | nt
CC1(C)C(=O)C=C[C@@]2(C)C1=C(O)C(=O)[C@@]1(C)C2CC[C@@]2(C)C(c3ccoc3)C[C@H]3O[C@@]321 (some centres undefined) | nt | nt | 10%[56.1 µM] | nt | nt | nt | nt | nt
CC(C)N(CC[C@@](C(N)=O)(c1ccccc1)c1ccccn1)C(C)C | nt | nt | 15%[21 µM] | nt | nt | nt | nt | nt
COC(=O)[C@H]1C[C@H]2CC[C@H](O)C[C@H]2N1CC1CC1 | nt | nt | 2% | nt | nt | nt | nt | nt
CC(=O)N1CCN(CC(=O)Nc2ccc(C#N)c(Cl)c2)CC1 | -9% | -5% | 8% | -1 | 2% | 2% | nt | nt
